Source: PubChem
MsrA inhibitor – bovine MsrA enzyme inhibitors, primary screen, biochemical, absorbance, HTS. AID 651718, 2012. purified bovine MsrA, absorbance read-out. inhibition, % at 15.5 µM. actives 0.75% (n = 360,000). Methionine sulfoxide reductase A (Bos taurus); in the data active means inhibition above about 4.5%
MsrA act – bovine MsrA enzyme activators, primary screen, biochemical, absorbance, HTS | Methionine sulfoxide reductase A (Bos taurus) | purified bovine MsrA, absorbance read-out | activation, % at 10.6 µM | actives 0.3% (n = 360,000) | AID 602163, 2012; in the data active means activation above about 7.5%
rCAG binder – binders of r(CAG) RNA repeats, primary screen, biochemical, fluorescence; inhibition, % at 3 µM; r(CAG) RNA repeat, TO-PRO-1 dye displacement fluorescence; AID 651821, 2012; actives 1.3% (n = 370,000);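 active means inhibition above the plate cutoff, the mean of all test compounds on that plate plus 3 SD, cut at about 35% in these data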;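 further: higher means more dye released from RNA so lower well fluorescence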
HGIII-sPLA2 inh – human group III sPLA2 inhibitors, primary screen, biochemical, QFRET, BODIPY PC-A2 liposome substrate; Group 3 secretory phospholipase A2 (Homo sapiens), Q9NZ20; QFRET BODIPY PC-A2 liposome hydrolysis, fluorescence; inhibition, % at 12.2 µM; actives 0.56% (n = 370,000);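 active means inhibition above mean plus 3 SD of compounds lying within the high and low control bounds, cut at about 19% in these data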
Target sequence (Q9NZ20 whole entry, looked up): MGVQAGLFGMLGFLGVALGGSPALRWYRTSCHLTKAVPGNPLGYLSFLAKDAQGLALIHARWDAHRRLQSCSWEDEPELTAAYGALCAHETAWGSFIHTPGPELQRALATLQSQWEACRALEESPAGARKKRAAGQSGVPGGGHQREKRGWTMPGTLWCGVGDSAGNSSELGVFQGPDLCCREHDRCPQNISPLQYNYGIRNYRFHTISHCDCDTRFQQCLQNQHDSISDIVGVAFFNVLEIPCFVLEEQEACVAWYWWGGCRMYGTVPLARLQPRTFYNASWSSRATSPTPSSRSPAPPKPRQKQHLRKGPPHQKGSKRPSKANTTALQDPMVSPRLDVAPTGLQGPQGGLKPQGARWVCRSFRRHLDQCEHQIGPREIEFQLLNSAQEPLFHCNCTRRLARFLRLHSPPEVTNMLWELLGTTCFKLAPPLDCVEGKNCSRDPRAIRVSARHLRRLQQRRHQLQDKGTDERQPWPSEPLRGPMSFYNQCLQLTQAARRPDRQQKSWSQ
rCAG binder conf – small molecules binding CAG repeat RNA – biochemical, fluorescence, confirmation; shares compounds with rCAG binder; r(CAG) RNA repeat, TO-PRO-1 dye displacement fluorescence; inhibition, % at 3 µM; actives 70% (n = 4,300);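 active means inhibition above a per-plate cutoff, the mean inhibition of sample wells plus 3 SD, cut at about 35% in these data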;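 further: loss of TO-PRO-1 fluorescence as compound displaces dye from 1x1 AA loop RNA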
DNA CAG counter – displacement of TO-PRO-1 from CAG DNA duplex, counter-screen for rCAG RNA repeat binder project, biochemical, fluorescence, TO-PRO-1 dye, d(CAG) DNA oligo; actives 94% (n = 4,300); shares compounds with rCAG binder; d(CAG) DNA oligo TO-PRO-1 dye displacement; inhibition, % at 3 µM;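 active means inhibition above its plate's cutoff, the mean test-well inhibition plus 3 SD, cut at about 4.8% in these data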;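 further: hits displace the dye from DNA and so lower well fluorescence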
DNA CAG DR – inhibitors of DNA CAG/GTC TO-PRO-1 complex, dose response, counter-screen for rCAG RNA repeat binder project, biochemical, fluorescence, TO-PRO-1 dye; shares compounds with rCAG binder; DNA CAG/GTC duplex TO-PRO-1 dye displacement fluorescence; IC50, µM; actives 20% (n = 250); in the data active means IC50 below about 10 µM
Numbers stand for hits; 0 = inactive; - = not tested or not shown. Compounds with a hit are over-represented: about 2.8% of the library has one in this group of screens.

SMILES | MsrA inhibitor | MsrA act | rCAG binder | HGIII-sPLA2 inh | rCAG binder conf | DNA CAG counter | others
Cc1ccc(NC(=O)CCC(=O)NNC(=O)COc2ccccc2)cc1C | 0 | 0 | 0 | 0 | - | -
CC(C)(C)NC(=O)C(c1ccncc1)n1c(=O)c(-c2ccco2)nc2ccccc21 (stereo not drawn) | 0 | - | 0 | 0 | - | -
Cc1ccc(/C=C(\CCC(=O)O)c2nc3ccccc3s2)cc1[N+](=O)[O-] | 0 | 0 | 49 | 0 | 65 | 25
Cc1ccc(NC(=O)COCC(=O)Nc2ccc(C)cc2)cc1 | 0 | 0 | 0 | 0 | - | -
On1onc2c3cc(-c4ccccc4)nc3ccc21 | 0 | 0 | 41.0 | 0 | 0 | 5.0
CC1(C(=O)NS(=O)(=O)c2ccc3ccccc3c2)CCN1C(=O)CC1CCCCC1 (stereo not drawn) | 0 | 0 | 39 | 0 | 57 | 20
O=[N+]([O-])c1cc(Cl)ccc1N1CCN(c2cccc(C(F)(F)F)c2)CC1 | 0 | 0 | 0 | 0 | - | -
Cc1ccccc1CN1CCN(C(C)C(=O)NCc2ccccc2)CC1 (stereo not drawn) | 0 | 0 | 0 | 0 | - | -
CC1=CSC2=NC(=O)/C(=C\c3cccn3-c3ccccc3)C(=N)N12 | 0 | 0 | 0 | 0 | - | -
O=C(NC1=N[C@@]2(C=C3CCCCC3n3c(=O)n(-c4ccccc4)c(=O)n32)[C@H](Cc2ccccc2)N1Cc1ccccc1)c1ccccc1 (stereo partly drawn) | - | - | 56 | 0 | 53 | 20
O=C(COC(=O)C1CCN(C(=O)Nc2ccccc2)CC1)NCC(F)(F)F | 0 | 0 | 0 | 0 | - | -
NC(=O)C1C(=O)c2ccccc2C1(C[N+](=O)[O-])c1ccccc1 (stereo not drawn) | 0 | 0 | 0 | 0 | - | -
CC(C)(C)NC(=O)C(c1ccnc2ccccc12)n1c(=O)c(-c2ccco2)nc2ccccc21 (stereo not drawn) | 0 | - | 36 | 0 | 0 | 15
Cc1ccc(CC2S/C(=N/N=C/c3ccco3)NC2=O)cc1 (stereo not drawn) | 0 | 0 | 0 | 0 | - | -
N=C1/C(=C\c2ccc(SCc3ccccc3)o2)C(=O)N=C2SC(CC(=O)N3CCOCC3)=NN12 | 0 | 0 | 71.3 | 0 | 67.9 | 30.2
COc1cccc(NC(=O)Nc2ccc3nsnc3c2)c1 | 0 | 0 | 0 | 0 | - | -
CC1=C(C(=O)Nc2cccc(C(=O)NC(C)C)c2)SCCO1 | 0 | 0 | 0 | 0 | - | -
Cc1ccccc1NC(=O)COC(=O)c1cccc(S(=O)(=O)N2CCCCC2)c1 | 0 | 0 | 0 | 0 | - | -
O=C(O)c1cccc(-n2cccc2C=C2C(=O)c3ccccc3C2=O)c1 | 0 | 0 | 57.3 | 0 | 46.7 | 13.6
Cc1c(C)n(Cc2ccc(-c3ccccc3C(=O)O)cc2)c2ccc(C(=O)N[C@@H](C)c3ccc(Br)cc3)cc12 | - | - | 77 | 0 | 77 | 38
Nc1ncc(Br)cc1S(=O)(=O)Nc1cc(C(F)(F)F)cc(C(F)(F)F)c1 | 0 | 0 | 81 | 0 | 65 | 27 | DNA CAG DR=0
N#C/C(=C\c1ccc(OCc2ccc(C(=O)O)cc2)cc1)C(=O)NCc1ccccc1 | 0 | 0 | 41.0 | 0 | 0 | 5.9
Cc1ccc(C)c(OCC(=O)Nc2cc(NC(=O)COc3cc(C)ccc3C)cc(C(=O)O)c2)c1 | 0 | 0 | 48.8 | 0 | 77.3 | 41.5
c1ccc(-c2cc3c(ccc4nonc43)nn2)cc1 | 0 | 0 | 0 | 0 | - | -
COc1ccc(CCNC(=O)CN(C)S(=O)(=O)c2ccc(OC)cc2)cc1 | 0 | 0 | 0 | 0 | - | -
SMILES | MsrA inhibitor | MsrA act | rCAG binder | HGIII-sPLA2 inh | rCAG binder conf | DNA CAG counter | others
COc1ccc(C(C)=O)cc1CSc1nc2ccccc2c(=O)n1-c1ccccc1 | 0 | 0 | 0 | 0 | - | -
Cc1cccc(Nc2nn3c(=O)c4ccccc4nc3s2)c1 | 0 | 0 | 0 | 0 | - | -
O=C(CSc1nc2ccccc2n1CCc1ccccc1)c1ccc(O)c(O)c1 | 0 | 0 | 61 | 24 | 64 | 38
NS(=O)(=O)c1cccc(NS(=O)(=O)c2ccc(/C=C/C(=O)OCC(=O)c3ccc(Br)cc3)cc2)c1 | 0 | 0 | 0 | 0 | - | -
Brc1cc2c(cc1/C=N/Nc1nc3ccccc3s1)OCO2 | 0 | 0 | 0 | 0 | - | -
Cc1ccc(S(=O)(=O)NCCC(=O)N2CCN(C/C=C/c3ccccc3)CC2)cc1 | 0 | 0 | 0 | 0 | - | -
O=C(O)Cc1sc(Nc2ccc(Cl)cc2)nc1-c1cccs1 | 0 | - | 58 | 0 | 54 | 29 | DNA CAG DR=6
CCOC(=O)C1=C(C)NC2=C(C(=O)c3ccccc32)C1c1ccc(O)cc1 (stereo not drawn) | 0 | 0 | 0 | 0 | - | -
CC1=C(C(=O)Nc2ccccc2)C(c2ccc(Cl)cc2)n2c(s/c(=C/c3cccc(OCC(=O)O)c3)c2=O)=N1 (stereo not drawn) | 0 | 0 | 67 | 0 | 87 | 63
COc1ccc(C(=O)Nc2ccc(C(=O)O)cc2NC(=O)c2ccc(OC)cc2)cc1 | 0 | 0 | 36 | 0 | 0 | 0
O=C(Cn1cnc2c(NCc3ccccc3)ncnc21)NCc1ccccc1 | 0 | 0 | 0 | 0 | - | -
N#CC(=C(O)CN1CCN(c2ccccc2F)CC1)c1nc(-c2ccc(Cl)cc2)cs1 | 0 | 0 | 51 | 0 | 63 | 24
Cc1ccc(F)c(S(=O)(=O)NC(=O)C2(C)CCN2C(=O)C2(c3ccc(Cl)cc3)CCC2)c1 (stereo not drawn) | 0 | 0 | 36.1 | 0 | 62.6 | 24.1
CCCC(=O)OCCNc1cc(SCc2ccco2)c2nonc2c1[N+](=O)[O-] | 0 | 0 | 0 | 0 | - | -
CCN1C(=O)C2(SC(NC(C)=O)=NN2C(C)=O)c2cc(C)ccc21 (stereo not drawn) | 0 | 0 | 0 | 0 | - | -
CC1Cc2cc(/C=C3/SC(=S)N(C)C3=O)ccc2O1 (stereo not drawn) | 0 | 0 | 0 | 0 | - | -
CS(=O)(=O)Nc1cccc(NC(=O)C2Cc3c(-c4ccco4)ccnc3O2)c1 (stereo not drawn) | 0 | 0 | 0 | 0 | - | -
COc1cc(C)ccc1S(=O)(=O)NC(=O)C1(C)CCN1C(=O)Cc1ccccc1Cl (stereo not drawn) | 0 | 0 | 0 | 0 | - | -
CCCCCCCC/C=C\CCCCCCCC(=O)NCCc1ccc(O)c(O)c1 | 0 | 0 | 47 | 0 | 0 | 7.2
COc1ccc(-c2cc(C)nc(SCc3cccc(C(=O)O)c3)n2)cc1 | 0 | 0 | 47 | 0 | 49 | 9.7 | DNA CAG DR=0
CCN(CC)S(=O)(=O)c1ccc(O)c(NC(=O)c2ccc(N3CCOCC3)c([N+](=O)[O-])c2)c1 | 0 | 0 | 52.9 | 0 | 43.5 | 12.7
CCN1CC(O)=C(c2nc3ccccc3s2)C1=N | 0 | 0 | 0 | 0 | - | -
O=c1[nH]n2c(=O)c3c([nH]c2c1N=Nc1cccc(C(F)(F)F)c1)CCCC3 | 0 | 0 | 99 | 0 | 76 | 42
